Screening data as filed in PubChem.
This is a sample that favours compounds with a hit; in the whole collection about 11% have one here.
USP30 inh = inhibitors of human USP30 deubiquitinase; purified USP30, Ub-rhodamine cleavage fluorescence; inhibition, % at 25 µM; 5.3% of 47,000 active; AID 1645860
Target sequence (Q70CQ3 whole entry, looked up): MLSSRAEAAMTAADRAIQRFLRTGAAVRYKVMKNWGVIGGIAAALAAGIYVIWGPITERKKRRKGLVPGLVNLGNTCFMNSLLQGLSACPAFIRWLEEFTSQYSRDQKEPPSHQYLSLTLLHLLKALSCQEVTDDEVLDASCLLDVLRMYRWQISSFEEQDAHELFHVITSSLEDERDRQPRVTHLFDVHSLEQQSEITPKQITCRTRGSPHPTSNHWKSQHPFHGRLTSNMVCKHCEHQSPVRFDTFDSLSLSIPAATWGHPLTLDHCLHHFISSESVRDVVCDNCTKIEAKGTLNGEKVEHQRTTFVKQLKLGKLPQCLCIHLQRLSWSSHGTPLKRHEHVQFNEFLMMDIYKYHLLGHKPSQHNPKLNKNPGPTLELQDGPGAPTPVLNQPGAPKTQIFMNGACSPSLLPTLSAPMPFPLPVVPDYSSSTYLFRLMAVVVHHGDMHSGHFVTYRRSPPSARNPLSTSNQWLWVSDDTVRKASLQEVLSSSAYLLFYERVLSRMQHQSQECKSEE
USP28 inh = human USP28 deubiquitinase inhibition. purified USP28, Ub-rhodamine cleavage fluorescence, 30 min. 3% of 47,000 active. inhibition, % at 25 µM. Q96RU2
USP17 block = human USP17-like deubiquitinase inhibition; AID 1645855; inhibition, % at 50 µM; A8MUK1; purified USP17, Ub-rhodamine cleavage fluorescence, 3 h; 6.5% of 47,000 active
* marks the source's active call; other numbers are inactive results. Cut-off read from the data, not from the text of the source: active = inhibition above about 30%; inactive = the rest.

For Cc1nc(-c2nccn2C)cc(C2CCN(C(=O)c3cncs3)CC2)n1 the results were USP30 inh -63.1, USP28 inh -12.0 and USP17 block 4.6.
Screening COc1cccc(C2CC(=O)Nc3n[nH]c(C)c32)c1OCc1ccc(F)cc1 (configuration not stated) returned USP30 inh 0.0, USP28 inh -8.1 and USP17 block -3.8.
Screening Cc1nc(-c2ncc(C)[nH]2)cc(C2CCCCN2S(=O)(=O)N(C)C)n1 (configuration not stated) returned USP30 inh -13.8, USP28 inh -5.3 and USP17 block -9.6.
Screening CCCN(CC(=O)Nc1ccccc1C)CC(=O)Nc1cccc2ccccc12 returned USP30 inh 36.9*, USP28 inh 18.9 and USP17 block 19.3.
For O=C(Cc1ccccc1)NCc1nnc(SCC(=O)N2CCc3ccccc32)n1-c1ccc(Br)cc1 the results were USP30 inh 16.4, USP28 inh 3.9 and USP17 block 7.9.
Screening CCOC(=O)c1ccc(NC(=O)c2cnc(N3CCOCC3)nc2)cc1 returned USP30 inh -243.4, USP28 inh -70.3 and USP17 block -97.0.
`COc1ccc(-n2c(=O)c3ccc(C(=O)NCCc4ccccc4)cc3n(CC(=O)Nc3ccc(C)cc3C)c2=O)cc1` gave USP30 inh 8.8, USP28 inh -0.4 and USP17 block 8.0.
Screening COc1ccc2[nH]cc(S(=O)(=O)c3ccc(C)c(F)c3)c(=O)c2c1 returned USP30 inh 42.6*, USP28 inh 14.2 and USP17 block 59.1*.
COc1cc(OC)cc(-n2c(=O)c3ccccc3n(CC(=O)NCCC3=CCCCC3)c2=O)c1 was read as USP30 inh 22.2, USP28 inh -19.3 and USP17 block 29.1.
`Cc1nnc2ccc(C(=O)NC(C)c3ccccc3)cn12` (configuration not stated) gave USP30 inh -38.0, USP28 inh -8.9 and USP17 block -17.1.
Screening CC(=O)N1CCCC(c2nc(C)cc(-c3ccccc3C(=O)O)n2)C1 (configuration not stated) returned USP30 inh 0.7, USP28 inh -4.3 and USP17 block -3.9.
For COc1cccc(NC(=O)Cn2cnc3c(c(C)c(C)n3-c3ccccc3)c2=O)c1 the results were USP30 inh 9.1, USP28 inh 21.2 and USP17 block 1.5.
For Cc1cc(C)n(-c2nc3c(c(=O)n2CC(=O)N2CCCC2)CCCC3)n1 the results were USP30 inh 4.4, USP28 inh 8.3 and USP17 block -3.2.
`Cc1ccccc1Cc1nc(-c2ccnc(N3CCOCC3)c2)no1` gave USP30 inh 12.9, USP28 inh 32.4* and USP17 block 9.3.
`CCOC(=O)C1CCN(C(=O)c2sc(-c3ccccc3F)nc2C)CC1` gave USP30 inh 2.5, USP28 inh 9.5 and USP17 block -5.6.
`CCC(=O)Nc1cccnc1-c1ccc(C(=O)Nc2ccc(C)cc2C)cc1` gave USP30 inh -8.0 and USP28 inh 26.0.
`COc1ccc(OCC(=O)N2CCc3cc(-c4noc(C)n4)ccc32)cc1` gave USP30 inh 2.7, USP28 inh 7.9 and USP17 block 35.0*.
`O=C(NCc1ccc2c(c1)OCO2)c1cc2ccccc2s1` gave USP30 inh 29.5, USP28 inh 41.5* and USP17 block 22.7.
`Cc1c(C(=O)OCCOc2ccccc2)[nH]c2c1C(=O)CC(c1ccc(Cl)cc1)C2` (configuration not stated) gave USP30 inh -7.5, USP28 inh -15.3 and USP17 block -4.2.
Cc1cc(C)nc(Nc2cncc(C3CCCN(C(=O)c4cccnc4)C3)n2)n1 (configuration not stated) was read as USP30 inh -39.9, USP28 inh -21.9 and USP17 block -17.3.
For O=C(COc1ccc(Cl)cc1)N1CCC(c2c[nH]c3ccccc23)(c2c[nH]c3ccccc23)CC1 the results were USP30 inh 39.4* and USP28 inh 5.0.
`Cc1cnn(CC2CN(Cc3noc(C4CC4)n3)CCO2)c1` (configuration not stated) gave USP30 inh -23.7, USP28 inh -18.0 and USP17 block -12.0.
COc1ccc(CN2C(=O)N[C@@H](CCC(=O)Nc3cccc(OC)c3)C2=O)cc1 was read as USP30 inh 3.9, USP28 inh 8.6 and USP17 block 44.7*.
For O=C(Cn1cc(C(F)(F)F)ccc1=O)N1CCc2ccccc21 the results were USP30 inh 1.1, USP28 inh 2.8 and USP17 block 5.1.
Screening N#Cc1ccccc1Cn1c(=O)n(Cc2ccc(C(=O)NC3CCCC3)cc2)c(=O)c2ccccc21 returned USP30 inh 33.3*, USP28 inh 17.4 and USP17 block 16.1.
